# Source: PubChem BioAssay (NCI)
# The panel holds about 83,000 compounds, 20% with a hit somewhere; the sample as a whole holds those more often.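 Results are percent growth after 48 hours of single-concentration exposure. 100 means growth as in untreated cells, lower positive values show inhibition; negative values down to -100 show cell death.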 Unmarked numbers belong to inactive results. Active and inactive are the calls of the source. Rule for the calls: active = growth percent below 10; inactive = the rest.
# System: DU-145 prostate
# Test: NCI-60 one-dose screen, 48 h (100 = growth as untreated, 0 = no growth, -100 = all killed)
# Details: 10 µM unless noted
row,Compound,growth
1,CO[C@H]1CC(c2ccc[nH]2)=N[C@]12O[C@@H](C)C[C@@H]1CCCCCCCc3ccc([nH]3)[C@H]12,30.3%
2,COc1ccc2c(O)cc3c(c2c1)[C@H](CCl)CN3C(=O)c1cc2cc(NC(=O)CCN3CCOCC3)ccc2[se]1,-0.877% (active)
3,O=c1c(/C=C/c2c(O)ccc3ccccc23)nnc2sc(-c3cccc([N+](=O)[O-])c3)nn12,44.1%
4,CC1(C)CCC[C@]23C(=O)O[C@](O)(C(=O)C4=C[C@@](C)(/C=C/CCCc5ccc6ccc7cccc8ccc5c6c78)CC[C@@]42O)[C@@H]13,-85.7% (active)
5,CCOC(=O)CC1C(CNC(=O)NC)OC(n2cnc3c(NC(=O)Nc4ccccc4)ncnc32)C1O[Si](C)(C)C(C)(C)C (centres undefined),63.3%
6,COc1ccc(-c2ccc(-c3ccc(C(=N)N)nc3)s2)cc1,-91.5% (active)
7,COc1ccc(Cn2cc3c(c2)-c2oncc2CC3)cc1,176%
8,O=[N+]([O-])c1ccc(Oc2cccc3c(Oc4ccc([N+](=O)[O-])cc4[N+](=O)[O-])cccc23)c([N+](=O)[O-])c1,107%
9,CCCCCN(CCCCC)CC(O)c1c(Cl)ccc2ccccc12 (centres undefined),69.4%
10,Cn1cc(-c2csc(-c3cn(C)c4ccc(F)cc34)n2)c2cnccc21,-6.44% (active)
11,CNC1=C([N+](=O)[O-])C(c2ccc(OC)cc2)C(C#N)=C(c2ccc[nH]2)O1 (centres undefined),107%
12,Cc1cc(C(=O)Nc2cc(Nc3ncccc3-c3ncnc4nc[nH]c34)ccc2F)cc(C(C)(C)C#N)c1,60%
13,COC(=O)CNC(=O)c1ccc(NC(=O)c2[nH]c(C)c(Cl)c2Cl)c(O[C@H]2CCNC2)c1,110%
14,FC(F)(F)c1cccc(-c2nnn(Cc3cc(-c4cccc(Cl)c4)no3)n2)c1,113%
15,O=C(Nc1ncc(Cc2ccccc2)s1)c1ccc2c(c1)OCCO2,15.2%
16,CCOC(=O)c1ccc2c(c1)[n+](=O)c(C(C)=O)c(C(F)(F)F)n2[O-],-88.5% (active)
17,O=C(Nc1ccccc1C(F)(F)F)C1=NCCCCN1,106%
18,CCCCCC(C)(O)C(C(=O)O)c1ccccc1 (centres undefined),114%
19,Nc1ncnc2c1N=C(c1ccc([N+](=O)[O-])cc1)CC(c1ccc3c(c1)OCO3)N2 (centres undefined),94.6%
20,COc1cc2c(cc1OC)CC[N+](CCC[N+](C)(C)C)=C2,108%

row,Compound,growth
1,O=C1Nc2ccccc2/C1=C/c1cccn1CCCCCCn1c2ccccc2c(=O)c2ccccc21,94%
2,CCCS(=O)(=O)Nc1cccc(Nc2ncnc3cc(NC(=O)CCl)ccc23)c1Cl,-92.8% (active)
3,Cc1ccc(C23CCC(=O)N2CCc2cncn23)cc1 (centres undefined),105%
4,Cc1ccc(-c2nn(CC(=O)N3CCOCC3)c(N)c2C#N)cc1,111%
5,COC(=O)[C@H](C)NC(=O)[C@@H]1CCCN1C(=O)CNC(=O)[C@H](C)N,105%
6,O=C1c2c(c3c4cccnc4[nH]c3c3ccc4ccccc4c23)C(=O)N1O,54.8%
7,C#CCOc1cccc(Nc2ncnc3c(NC(=O)CCl)cccc23)c1,58.9%
8,COc1ccc(CNc2c3ccccc3nc3ccccc23)cc1OC,24.7%
9,COc1ccc(-c2csc(NC(=O)CSc3nc(C)cc(=O)[nH]3)n2)cc1,106%
10,O=C(CNc1ncco1)Nc1ccc(S(=O)(=O)c2ccc(NC(=O)CNc3ncco3)cc2)cc1,115%
11,Cc1c2cnccc2c(C)c2c1c1cc(C(=O)O)ccc1n2C,4.3% (active)
12,COc1ccc(-c2cn(Cc3ccc4c(Br)cc(Br)c(O)c4n3)nn2)cc1,89.7%
13,COC(=O)c1c(C(=O)OC)c2ccc3c4ncccc4ccc3n2c1C(=O)c1ccc(C)cc1,98.7%
14,O=[N+]([O-])c1ccc(N/N=C\c2cc(Cl)ccc2O)nc1,39.4%
15,COc1ccc(C(=O)/C=C/c2ccc(C)cc2)cc1S(N)(=O)=O,47.3%
16,CN1CCN(CC(=O)N(C)c2ccc(N=C(c3ccccc3)c3c(O)[nH]c4ccc([N+](=O)[O-])cc34)cc2)CC1,51.3%
17,C=CC(=O)NCc1cccc(Nc2ncc(Br)c(NCCCNC(=O)C3CCC3)n2)c1,9.47% (active)
18,Nc1nc(N)c2c(n1)NC(c1cccc(Nc3ccnc4cc(C(F)(F)F)ccc34)c1)CC(c1ccc(Cl)cc1)=N2 (centres undefined),69.5%
19,C=C(C[n+]1ccccc1)[C@@H]1CC[C@]2(C(=O)OC)CC[C@]3(C)[C@H](CC[C@@H]4[C@@]5(C)CCC(=O)C(C)(C)[C@@H]5CC[C@]43C)[C@@H]12,101%
